PubChem BioAssay (EPA / NIEHS)
Where “and” joins values, the source holds several entries; their conditions need not be identical. Equal entries are not always repeated. Results filed as inconclusive are left out. The source holds several records for some structures; these can differ, active in one and inactive in another. Calls of active or inactive are those of the source. How the source made its calls, unless noted: active means hit-call score of the fitted dose curve at least 0.9, where 1 is the maximum; inconclusive means response in the unintended direction; inactive means score below 0.9.

Columns and labels:
[1] = read-out: Thyroid Hormone Responsive (THRSP), THRSP (gene 7069); assay: LTEA_HepaRG_THRSP: Life Technologies and Expression Analysis (LTEA) Assay for Thyroid Hormone Responsive (THRSP) using HepaRG (AID 2283536; active means hit-call score of the fitted dose curve at least 0.9, where 1 is the maximum; inactive means score below 0.9); conditions: mRNA level, 48 h; actives raise or lower the signal
How it was run: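 Differentiated HepaRG cells treated 48 h in serum-free induction medium with 8 half-log concentrations up to 100 uM (0.5% DMSO), duplicates. THRSP mRNA by TaqMan qRT-PCR normalised to ACTB, GAPDH, POLR2A; bidirectional fit versus DMSO.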

[2] = read-out: Cellular tumor antigen p53 (Homo sapiens) (UniProt P04637); assay: LTEA_HepaRG_TP53: Life Technologies and Expression Analysis (LTEA) Assay for Tumor Protein P53 (TP53) using HepaRG (AID 2283537; active means hit-call score of the fitted dose curve at least 0.9, where 1 is the maximum; inactive means score below 0.9); conditions: mRNA level, 48 h; actives raise or lower the signal
How it was run: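 Differentiated HepaRG cells in serum-free induction medium exposed 48 h in duplicate to 8 half-log concentrations, top 100 uM, 0.5% DMSO. TP53 mRNA by TaqMan qRT-PCR (Fluidigm), normalized to ACTB, GAPDH, POLR2A; fitted bidirectionally versus DMSO.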

[3] = read-out: UDP glucuronosyltransferase (UGT1A1), UGT1A1 (gene 54658); assay: LTEA_HepaRG_UGT1A1: Life Technologies and Expression Analysis (LTEA) Assay for UDP glucuronosyltransferase (UGT1A1) using HepaRG (AID 2283538; active means hit-call score of the fitted dose curve at least 0.9, where 1 is the maximum; inactive means score below 0.9); conditions: mRNA level, 48 h; actives raise or lower the signal
How it was run: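 Human liver HepaRG cultures receive test chemical for 48 h, up to 100 uM in 0.5% DMSO, with phenobarbital induction controls. UGT1A1 mRNA is measured by qRT-PCR and normalized to ACTB, GAPDH and POLR2A.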

[4] = read-out: UDP glucuronosyltransferase (UGT1A6), UGT1A6 (gene 54578); assay: LTEA_HepaRG_UGT1A6: Life Technologies and Expression Analysis (LTEA) Assay for UDP glucuronosyltransferase (UGT1A6) using HepaRG (AID 2283539; active means hit-call score of the fitted dose curve at least 0.9, where 1 is the maximum; inactive means score below 0.9); conditions: mRNA level, 48 h; actives raise or lower the signal
How it was run: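 qRT-PCR readout of UGT1A6 mRNA (normalized to ACTB/GAPDH/POLR2A) in differentiated HepaRG cells after 48 h chemical exposure; 8 concentrations, top 100 uM, half-log steps, 0.5% DMSO. Bidirectional curve fit relative to DMSO baseline.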

[5] = read-out: X-box binding protein 1 (XBP1), XBP1 (gene 7494); assay: LTEA_HepaRG_XBP1: Life Technologies and Expression Analysis (LTEA) Assay for X-box binding protein 1 (XBP1) using HepaRG (AID 2283540; active means hit-call score of the fitted dose curve at least 0.9, where 1 is the maximum; inactive means score below 0.9); conditions: mRNA level, 48 h; actives raise or lower the signal
How it was run: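 HepaRG, 48 h exposure, 8-pt half-log CRC top 100 uM, 0.5% DMSO vehicle, duplicates. Readout: TaqMan qRT-PCR of XBP1 mRNA, housekeeping-normalised (ACTB/GAPDH/POLR2A); bidirectional fit vs DMSO baseline.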

[6] = LTEA_HepaRG_LDH_cytotoxicity: Cytotoxicity Assessment in the Life Technologies and Expression Analysis (LTEA) Assay (AID 2283563);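 on AC50: LDH activity released into spent culture medium as a marker of cell death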
How it was run: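 HepaRG (human liver line), 48 h exposure, 8-pt half-log series from 100 uM, 0.5% DMSO vehicle, duplicates. Read-out: LDH in spent medium. Positive-direction fit vs DMSO baseline.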

[7] = ATG_XTT_Cytotoxicity: Cytotoxicity Assessment in the Attagene TRANS-FACTORIAL HepG2 Assay (AID 2283584);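 on AC50: cells exposed to compound for 24 h before reading; active means loss of viability signal versus DMSO baseline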
How it was run: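 XTT readout of cell number in transfected HepG2 cells, 24 h post-dosing; DMSO serves as negative control and baseline, with activity taken as loss of viability signal.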

[8] = biological target: Cellular tumor antigen p53 (Homo sapiens) (UniProt P04637); assay: TOX21_p53_BLA_p2_ratio: Tox21 HCT-116 p53 Agonism Beta-lactamase Assay, Ratio, Phase 2 (AID 2283592)
How it was run: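 In this cell-based reporter format, HCT116 cells were dosed with chemicals delivered from DMSO by 217-fold dilution and incubated 16 h at 37C. Emission at 460 and 530 nm after 2 h CCF4-AM loading provided the ratio, fitted upward versus DMSO.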

[9] = TOX21_p53_BLA_p3_viability: Viability Assessment in the Tox21 HCT-116 p53 Agonism Beta-lactamase Assay, Phase 3 (AID 2283593);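 further: cells exposed to compound for 16 h before reading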
How it was run: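 HCT116 cells, 4000/well, dosed 5 h after plating by pin transfer (217-fold dilution from DMSO stock) and incubated 16 h at 37C, 5% CO2. Viability read as ATP luminescence with CellTiter-Glo after 30 min at room temperature.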

[10] = biological target: Cellular tumor antigen p53 (Homo sapiens) (UniProt P04637); assay: TOX21_p53_BLA_p3_ratio: Tox21 HCT-116 p53 Agonism Beta-lactamase Assay, Ratio, Phase 3 (AID 2283596)
How it was run: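 HCT116 p53-bla cells (4000/well) given compound in DMSO (217-fold dilution) after 5 h, incubated 16 h at 37C. CCF4-AM substrate 2 h at room temperature; 460/530 nm emission ratio, gain fitted against DMSO.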

Measured: AC50

Chain of Cellular tumor antigen p53 (Homo sapiens) (P04637 whole entry, looked up): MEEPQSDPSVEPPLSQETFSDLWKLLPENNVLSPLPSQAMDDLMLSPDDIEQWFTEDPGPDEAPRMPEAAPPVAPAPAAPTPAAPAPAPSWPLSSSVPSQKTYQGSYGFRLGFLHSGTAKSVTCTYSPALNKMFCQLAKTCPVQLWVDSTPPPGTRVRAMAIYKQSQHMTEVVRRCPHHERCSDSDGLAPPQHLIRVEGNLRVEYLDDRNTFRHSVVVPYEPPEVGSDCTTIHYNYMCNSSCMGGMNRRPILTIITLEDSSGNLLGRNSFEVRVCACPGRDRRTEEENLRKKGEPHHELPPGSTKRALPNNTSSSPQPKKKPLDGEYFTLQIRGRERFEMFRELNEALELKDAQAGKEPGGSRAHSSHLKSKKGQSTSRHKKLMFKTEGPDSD

C#C[C@]1(O)CC[C@H]2[C@@H]3CCC4=CC(=O)CC[C@@H]4[C@H]3CC[C@@]21CC
active: [1] 0.0275 µM | [3] 0.291 µM
inactive: all other assays above

CCN(Cc1c(F)cccc1Cl)c1c([N+](=O)[O-])cc(C(F)(F)F)cc1[N+](=O)[O-]
active: [1] 22.8 µM | [2] 30.3 µM | [3] 7.12 µM
inactive: all other assays above

CCCOC(=O)NCCCN(C)C
not listed: [7]
inactive: all other assays above

CC(=O)S[C@@H]1CC2=CC(=O)CC[C@]2(C)[C@H]2CC[C@@]3(C)[C@@H](CC[C@@]34CCC(=O)O4)[C@H]12
inactive: [2] | [7] | [8] | [9] | [10]
active: [1] 36.5 µM | [3] 72.2 µM | [4] 50 µM | [5] 50 µM | [6] 79.1 µM | [8] 15.8 µM

C[C@]12C[C@H](O)[C@H]3[C@@H](CCC4=CC(=O)CC[C@@]43C)[C@@H]1CC[C@@H]2C(=O)CO
active: [1] 50 µM | [3] 50 µM
inactive: all other assays above

CN(C)C(=O)Nc1ccc(Cl)c(Cl)c1
active: [1] 27.2 µM | [3] 23.5 µM | [5] 21.7 µM
inactive: all other assays above

O=C(O)c1ccccc1
inactive: all assays above

CCCCC(CC)CN1C(=O)C2C3C=CC(C3)C2C1=O (configuration not stated)
active: [1] 22.9 µM | [3] 88.5 µM
not listed: [9] | [10]
inactive: all other assays above

CC(C)(c1ccc(O)cc1)c1ccc(O)cc1
active: [8] 85.6 µM
inactive: [1] | [2] | [3] | [4] | [5] | [6] | [7] | [8] | [9] | [10]

COCCO
not listed: [9]
inactive: all other assays above

Oc1ccc(C(c2ccc(O)cc2)C(Cl)(Cl)Cl)cc1
active: [2] 90.4 µM | [3] 88.5 µM | [4] 79.2 µM | [5] 74.1 µM | [6] 76.4 µM | [8] 72.9 µM and 69.1 µM | [9] 46.1 µM | [10] 72.1 µM and 74.2 µM
inactive: [1] | [7] | [9]

CC(C)CCCCCCc1ccc(O)cc1
active: [7] 50 µM [middle of 4 runs] | [9] 66.6 µM and 71.5 µM | [10] 71.2 µM
inactive: [1] | [2] | [3] | [4] | [5] | [6] | [8] | [9] | [10]

CCOC(=O)C(C)Oc1ccc(Oc2nc3ccc(Cl)cc3o2)cc1 (configuration not stated)
not listed: [7] | [10]
inactive: all other assays above

O=C(c1ccc(O)cc1O)c1ccc(O)cc1O
inactive: [1] | [2] | [3] | [4] | [5] | [6] | [7] | [8]
active: [8] 73.1 µM | [10] 73.8 µM and 73.3 µM

O=C(c1ccccc1)C1CCCCC1
not listed: [8] | [9] | [10]
inactive: all other assays above

c1ccc(Nc2ccccc2)cc1
not listed: [10]
inactive: all other assays above

CSC(=O)c1cccc2nnsc12
not listed: [9]
inactive: all other assays above

CCCCC(CC)COC(=O)c1ccccc1C(=O)O (configuration not stated)
active: [3] 64.9 µM
inactive: all other assays above

CC1(C)C(C=C(Cl)Cl)C1C(=O)OCc1cccc(Oc2ccccc2)c1 (configuration not stated)
active: [3] 14.6 µM
inactive: all other assays above

CCOC(=O)c1ccc(O)cc1
inactive: all assays above

CCC(C)OC(=O)N1CCCCC1CCO (configuration not stated)
active: [3] 34.2 µM
not listed: [7] | [10]
inactive: all other assays above

CCOC(=O)COc1cc(-n2ncc(C(F)(F)F)c(C)c2=O)c(F)cc1Cl
not listed: [7] | [9] | [10]
inactive: all other assays above

CCCN(CCC)C(=O)SCC
not listed: [7]
inactive: all other assays above

COC(=O)CSc1cc(N=c2sc(=O)n3n2CCCC3)c(F)cc1Cl
active: [3] 41.4 µM
not listed: [7] | [10]
inactive: all other assays above

C[C@]12CC[C@@H]3c4ccc(O)cc4C[C@@H](CCCCCCCCCS(=O)CCCC(F)(F)C(F)(F)F)[C@H]3[C@@H]1CC[C@@H]2O (some centres not stated)
active: [1] 13.7 µM | [2] 0.0628 µM | [3] 26.9 µM | [4] 50 µM | [5] 0.0493 µM
inactive: all other assays above

CC(=O)[C@H]1CC[C@H]2[C@@H]3CCC4=CC(=O)CC[C@]4(C)[C@H]3CC[C@]12C
active: [3] 37.9 µM | [4] 63.7 µM | [6] 35.8 µM
inactive: all other assays above

N[C@@H](Cc1cc(I)c(Oc2ccc(O)c(I)c2)c(I)c1)C(=O)O
active: [1] 67.4 µM | [3] 40 µM | [4] 40 µM | [8] 33.6 µM
inactive: [2] | [5] | [6] | [7] | [8] | [9] | [10]

CCN(CC)C(=O)c1cccc(C)c1
inactive: [1] | [4] | [5] | [6] | [7]
active: [3] 16.5 µM

CCCCCCC(C)OC(=O)COc1nc(F)c(Cl)c(N)c1Cl (configuration not stated)
active: [8] 82.3 µM
not listed: [7] | [9]
inactive: all other assays above

c1ccc2[nH]c(-c3cscn3)nc2c1
active: [3] 25.8 µM
inactive: [1] | [4] | [5] | [6] | [7]

COC(=O)c1ccc(I)cc1S(=O)(=O)NC(=O)Nc1nc(C)nc(OC)n1
not listed: [3] | [7] | [10]
inactive: all other assays above

C#CCOC(=O)[C@@H](C)Oc1ccc(Oc2ncc(Cl)cc2F)cc1
active: [3] 20.2 µM
not listed: [7]
inactive: all other assays above

O=C(Nc1ccc([N+](=O)[O-])cc1Cl)c1cc(Cl)ccc1O
inactive: [1] | [2]
active: [3] 3.65 µM | [4] 3.63 µM | [5] 1.97 µM | [6] 4.38 µM | [8] 234 nM and 140 nM | [9] 159 nM and 156 nM | [10] 299 nM and 230 nM

CCOC(=O)C(C)Oc1ccc(Oc2cnc3cc(Cl)ccc3n2)cc1 (configuration not stated)
inactive: [1] | [3] | [4] | [5] | [6]

CCCCCOC(=O)COc1cc(N2C(=O)C3=C(CCCC3)C2=O)c(F)cc1Cl
inactive: [1] | [3] | [4] | [5] | [6]

CCCCOC(=O)C(C)Oc1ccc(Oc2ccc(C(F)(F)F)cn2)cc1 (configuration not stated)
not listed: [7] | [8]
inactive: all other assays above

C=CCOC(Cn1ccnc1)c1ccc(Cl)cc1Cl (configuration not stated)
inactive: [5] | [7]
active: [1] 36.2 µM | [2] 12.2 µM | [3] 77.5 µM | [4] 72.4 µM

CC(C)(C)[C@@H](O)[C@@H](Cc1ccc(Cl)cc1)n1cncn1
active: [1] 32.7 µM | [3] 6.98 µM
not listed: [7]
inactive: all other assays above

COc1nc(C)nc(NC(=O)NS(=O)(=O)c2ccccc2OCCCl)n1
inactive: [7] | [8] | [10]

O=C(O)C1(C(=O)Nc2ccc(Cl)cc2Cl)CC1
active: [1] 78 µM | [4] 79.6 µM | [5] 69.2 µM | [8] 18.6 µM
not listed: [7]
inactive: all other assays above
